Assay outcomes (PubChem BioAssay)
The list is not random: actives were taken first. Their share in the collection is about 8.2%.
KB-V1 MDR tox = qHTS assay for MDR1-selective chemotherapeutics: Primary screen using the drug-selected MDR subline cells KB-V1; 3.4% of 400,000 active; Potency, µM (top dose mostly 46.1 µM), usual class: cytotoxic; KB-V1 MDR cells viability, CellTiter-Glo, 72 h; note: nearly all actives have a fitted effect of over 60% in size
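Drug-selected KB-V1 cells, grown in DMEM lacking phenol red with 10% FBS, receive compound titrations; after three days at 37 degrees C, surviving cell ATP is quantified by CellTiter-Glo luminescence and responses normalized and curve-fitted.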
MCF10A rereplic = A quantitative high throughput screen for small molecules that induce DNA re-replication in MCF 10a normal breast cells | AID 624296, 2012 | 2.9% of 350,000 active | MCF 10A DNA re-replication, Hoechst nuclear intensity, 48 h | Potency, µM (highest dose often 46.1 µM), actives largely listed as activators; note: nearly all actives have a fitted effect of over 50% in size
SW480 rereplic = A quantitative high throughput screen for small molecules that induce DNA re-replication in SW480 colon adenocarcinoma cells. SW480 DNA re-replication, Hoechst DNA content imaging, 48 h. Potency, µM (titrated, usually from 46.1 µM), most hits filed as activators. 1.8% of 340,000 active. AID 624297, 2012; note: nearly all actives have a fitted effect of over 55% in size
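DNA re-replication was detected as more nuclei of elevated Hoechst intensity after 48 hr exposure to compound (23 nL pinned per well of 250 cells).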
ELG1 DNA repair = qHTS screen for small molecules that inhibit ELG1-dependent DNA repair in human embryonic kidney (HEK293T) cells expressing luciferase-tagged ELG1 | HEK293T ELG1-luciferase reporter, luminescence, 16 h; DNA damage induced by 5-fluorouridine | Potency, µM (doses to about 46.1 µM), hits mostly inhibitors | 2.3% of 330,000 active | AID 504467, 2011; note: nearly all actives have a fitted effect of over 55% in size
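Luminescence from the luciferase reporter, measured 30 min after ONE-Glo reagent at room temperature, was the read-out. Beforehand, 2,000 cells per well were exposed for 16 hr at 37 °C to 5-fluorouridine together with compound or vehicle.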
KB-3-1 cytotox = qHTS assay for MDR1-selective chemotherapeutics: Primary screen using the parental adenocarcinoma cell KB-3-1; KB-3-1 viability, CellTiter-Glo ATP luminescence, 72 h; Potency, µM (top dose mostly 46.1 µM), most hits filed as cytotoxic; 1.4% of 400,000 active; note: nearly all actives have a fitted effect of over 60% in size
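Viability of parental KB-3-1 cells, measured by CellTiter-Glo luminescence, followed a 72 h incubation at 37 °C with pinned compounds in phenol-red-free DMEM containing 10% FBS.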
Of the large screens only hits and unclear results are named; the others gave an inactive call; ! = not confirmed by another sample. Calls come from the whole dose curve; as a rule, active = well fitted curve in the direction sought with a large enough effect; inconclusive = small, poorly fitted or top-dose-only effect, or another doubt; inactive = no such curve, though single readings can be large; an effect the other way counts as inactive or inconclusive.

CSc1nc(N)nc2c1ncn2CC(=O)NCC(c1ccccc1)c1ccccc1	SW480 rereplic inconclusive, ELG1 DNA repair inconclusive, KB-3-1 cytotox inconclusive
C=C(CN(C)C)C(=O)c1ccc(C)cc1C	KB-V1 MDR tox inconclusive, MCF10A rereplic 2.91µM, SW480 rereplic 5.8µM, KB-3-1 cytotox inconclusive (no result: ELG1 DNA repair)
CCCCN(C(=O)COC(=O)COc1c(C)cc(C)cc1C)c1c(N)n(CCC)c(=O)[nH]c1=O	none
O=C(CC1(O)C(=O)Nc2cc(Cl)cc(Cl)c21)c1ccccc1O (stereo not drawn)	MCF10A rereplic 15µM, SW480 rereplic inconclusive
N#Cc1c(NC(=S)NC(=O)c2ccccc2)sc2c1CCCC2	MCF10A rereplic inconclusive, ELG1 DNA repair inconclusive (no result: SW480 rereplic)
COc1ccc(OCCn2c(NC(=O)c3ccco3)nc3ccccc32)cc1	MCF10A rereplic 11.6µM, SW480 rereplic 4.11µM, ELG1 DNA repair 12.6µM
Cc1ccc(-n2c(-c3ccccc3)nsc2=NC#N)cc1	none (no result: MCF10A rereplic, SW480 rereplic, ELG1 DNA repair)
Cc1nc2c(sc3nc4c(cc32)COC(C)(C)C4)c(=O)n1CC(=O)NCc1ccco1	KB-V1 MDR tox inconclusive, MCF10A rereplic inconclusive, SW480 rereplic inconclusive, ELG1 DNA repair inconclusive, KB-3-1 cytotox 5.2µM
CC(C)(C)[C@@H]1CCC(=O)N(CC[C@H](N=[N+]=[N-])c2ccccc2)CC1	KB-V1 MDR tox 21µM!, MCF10A rereplic 21µM, ELG1 DNA repair inconclusive
OCC1CSC(=S)N1Cc1ccccc1 (stereo not drawn)	none (no result: MCF10A rereplic, SW480 rereplic, ELG1 DNA repair)
COCCn1c(SCC(=O)N2CCC(C)CC2)nc2ccccc2c1=O	none
COc1ccc(CN2CCNC(=O)C2CC(=O)N(C)C2CCOCC2)cc1OC (stereo not drawn)	none (no result: MCF10A rereplic, SW480 rereplic, ELG1 DNA repair)
Cc1cn([C@H]2C[C@H](O)[C@@H](CNC(=O)CNC(=O)CN)O2)c(=O)[nH]c1=O	none (no result: MCF10A rereplic, SW480 rereplic, ELG1 DNA repair)
O=C(NC1CCCCC1)c1ccccc1NC(=O)C1CC1	KB-V1 MDR tox 16µM
Cc1nc2cc(NS(=O)(=O)c3c(C)c(C)cc(C)c3C)ccc2s1	KB-V1 MDR tox 11µM, ELG1 DNA repair inconclusive, KB-3-1 cytotox 13µM
Cc1nc(Nc2cccc(O)c2)c2c3c(sc2n1)CCC3	KB-V1 MDR tox inconclusive, SW480 rereplic inconclusive, ELG1 DNA repair inconclusive
COc1cc(/C=C/C(=O)c2ccc(C)c([N+](=O)[O-])c2)cc(OC)c1O	KB-V1 MDR tox inconclusive, MCF10A rereplic 9.2µM (no result: SW480 rereplic)
CCc1c(C(=O)Nc2cc(C)ccc2OC)[nH]c(C)c1C(C)=O	MCF10A rereplic inconclusive
CC[C@@H]1CC=C[C@H]2[C@H]1C(=O)N(Cc1ccccc1)[C@H]2c1ccc(OC)c(Cl)c1	KB-V1 MDR tox inconclusive, MCF10A rereplic inconclusive, KB-3-1 cytotox inconclusive
Cc1ccc(N2CC(C(=O)Nc3nccs3)CC2=O)cc1Cl (stereo not drawn)	KB-V1 MDR tox 7.3µM, ELG1 DNA repair inconclusive, KB-3-1 cytotox inconclusive
O=[N+]([O-])c1ccc(Sc2ccc(Cl)c(Cl)c2)nc1	KB-V1 MDR tox inconclusive, MCF10A rereplic 15µM
CC(C)c1nc2sc3c(SCC(=O)NCc4ccco4)ncnc3c2c2c1CCC2	MCF10A rereplic 14.6µM
Cc1ccc(Nc2nc(C)c(NC(=O)c3ccc(C)cc3)c(Nc3ccc(C)cc3)n2)cc1	KB-3-1 cytotox inconclusive (no result: MCF10A rereplic, SW480 rereplic, ELG1 DNA repair)
CCOC(=O)/C(=C\c1ccc(C)cc1)NC(=O)c1ccccc1	none
COC(=O)[C@@]1(Cc2ccc(OC)cc2)[C@@H]2C(=CC(=O)[C@H]2CC(=O)C(=O)N2CCCC2)CN1C(=O)c1ccccc1	KB-V1 MDR tox inconclusive, MCF10A rereplic 23µM, SW480 rereplic inconclusive, ELG1 DNA repair 15µM, KB-3-1 cytotox 9.2µM
COCCSc1nnc(NC(=O)Cc2ccc(OC)c(OC)c2)s1	KB-V1 MDR tox inconclusive, SW480 rereplic 23µM, ELG1 DNA repair inconclusive, KB-3-1 cytotox inconclusive
O=C(CCc1nnc2ccc(N3CCOCC3)nn12)Nc1ccc(F)cc1F	KB-V1 MDR tox inconclusive
O=C1c2oc3ccc(F)cc3c(=O)c2C(c2ccccc2)N1CC1CCCO1 (stereo not drawn)	KB-V1 MDR tox 8.2µM, ELG1 DNA repair inconclusive
COc1ccc([C@H]2CC(=O)C[C@@H](CCn3cccn3)O2)cc1	none (no result: MCF10A rereplic, SW480 rereplic, ELG1 DNA repair)
COC(=O)Cn1ccc(N(C)C)c(C#N)c1=O	MCF10A rereplic 9.2µM, SW480 rereplic 6.51µM
COc1cc(-c2noc(C)c2C(=O)NCCc2c[nH]c3ccccc23)cc(OC)c1OC	KB-V1 MDR tox inconclusive, MCF10A rereplic inconclusive
Nc1ccc(-c2ccc(N)c([N+](=O)[O-])c2)cc1[N+](=O)[O-]	none
O=C(CNC(=O)c1ccccc1Cl)N/N=C/c1ccc([N+](=O)[O-])s1	KB-V1 MDR tox inconclusive, SW480 rereplic inconclusive, ELG1 DNA repair inconclusive, KB-3-1 cytotox 2.59µM
Cc1ccc(-n2ncc3c(NCCO)ncnc32)cc1Cl	KB-V1 MDR tox 5.8µM (no result: MCF10A rereplic, SW480 rereplic, ELG1 DNA repair)
CCN(CC)C(=O)C1=C(C)N(Cc2ccccc2)C(=O)C(CC(=O)NCc2ccco2)C1 (stereo not drawn)	none (no result: MCF10A rereplic, SW480 rereplic, ELG1 DNA repair)
CCCCCCCCN1C(=O)[C@H](CC(=O)NCc2ccccc2)C[C@@]2(C(=O)OC)CC(C)(C)CC=C12	KB-V1 MDR tox 18.4µM, KB-3-1 cytotox inconclusive (no result: MCF10A rereplic, SW480 rereplic, ELG1 DNA repair)
CC(C)Cc1nnc(NC(=O)C2CCN(C(=O)c3ccc(F)cc3)CC2)s1	none
Cc1ccc(S(=O)(=O)Nc2ccc3cc([N+](=O)[O-])ccc3c2[N+](=O)[O-])cc1	KB-V1 MDR tox inconclusive, MCF10A rereplic inconclusive, KB-3-1 cytotox inconclusive (no result: ELG1 DNA repair)
C[C@H](c1ccccc1)N1C[C@H](COCc2ccccc2)Oc2cc(N3CC[C@@H](O)C3)ccc2S1(=O)=O	KB-V1 MDR tox 23µM (no result: MCF10A rereplic, SW480 rereplic, ELG1 DNA repair)
CCCCNC(=S)Nc1ccc(Oc2ccccc2)cc1	none
Cc1[nH]c2c(C)cccc2c1CCNC(=O)c1ccc2c(c1[N+](=O)[O-])C(=O)c1ccccc1C2=O	MCF10A rereplic 7.9µM, SW480 rereplic 18µM, ELG1 DNA repair inconclusive, KB-3-1 cytotox inconclusive
Cc1cccc(OC(C)C(=O)N(Cc2cccs2)C2CCS(=O)(=O)C2)c1C (stereo not drawn)	KB-V1 MDR tox 5.8µM
CCc1ccc(/C=C/C(=O)c2cc(Br)ccc(=O)c2O)cc1	KB-V1 MDR tox 10µM, MCF10A rereplic inconclusive, SW480 rereplic inconclusive, KB-3-1 cytotox inconclusive
O=C(NC1CCCCC1)C(c1ccnc2ccccc12)n1c(=O)c(-c2ccccc2)nc2ccccc21 (stereo not drawn)	KB-V1 MDR tox 23.1µM, KB-3-1 cytotox 18.4µM (no result: MCF10A rereplic, SW480 rereplic, ELG1 DNA repair)
COCCNC(=O)/C(C#N)=C/c1cn(CC(=O)NCc2ccco2)c2ccccc12	none
COCCN1CC(=O)N(c2cccc(C)c2C)C(c2ccc(Cl)cc2)C1=O (stereo not drawn)	none
